Screen size: about 5,500 compounds; about 2,000 (36%) were called active. About 18% were inconclusive and are not listed. No stated cut-off is given here; in the data, active means normalized growth mostly below about 0.91 (no sharp cut-off); inconclusive means no clear call, values can overlap the other calls; inactive means mostly above about 0.92. The list shows a part of the results.
Experiment: chemical genetic growth profiling, strain panel (AID 1159580);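 further: tested at 20 µM; growth read once vehicle control cultures reached saturation at 30 °C; 1 = growth at the plate median or of vehicle wells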
Conditions: S. cerevisiae deletion strains, growth OD

Measured: normalized growth

NC(=O)c1ccccc1N1CCCCC1
inactive: locus YAL013W, strain DEP1, stronger effect = lower value 1.01 | locus YBR229C, strain ROT2, stronger effect = lower value 0.986 | locus YDL101C, strain DUN1, stronger effect = lower value 0.949 | locus YDR150W, strain NUM1, stronger effect = lower value 0.912 | locus YEL061C, strain CIN8, stronger effect = lower value 1.02 | locus YGR078C, strain PAC10, stronger effect = lower value 0.997 | locus YHR030C, strain SLT2, stronger effect = lower value 0.986 | locus YHR087W, strain rtc3, stronger effect = lower value 1.05 | locus YJL187C, strain SWE1, stronger effect = lower value 1.02 | locus YJR043C, strain POL32, stronger effect = lower value 0.99 | locus YJR075W, strain HOC1, stronger effect = lower value 0.965 | locus YKL190W, strain CNB1, stronger effect = lower value 1.01 | locus YLR039C, strain RIC1, stronger effect = lower value 1.02 | locus YLR058C, strain SHM2 (second series), stronger effect = lower value 1.02 | locus YLR085C, strain ARP6, stronger effect = lower value 1.06 | locus YLR262C, strain YPT6, stronger effect = lower value 1.02 | locus YML094W, strain GIM5, stronger effect = lower value 1.02 | locus YMR219W, strain ESC1, stronger effect = lower value 0.997 | locus YMR263W, strain SAP30, stronger effect = lower value 0.941 | locus YNL128W, strain TEP1, stronger effect = lower value 0.996 | locus YNL153C, strain GIM3, stronger effect = lower value 0.993 | locus YNL298W, strain CLA4 (second series), stronger effect = lower value 0.991 | locus YNL322C, strain KRE1, stronger effect = lower value 0.994 | locus YNR030W, strain Alg12, stronger effect = lower value 1 | locus YOL006C, strain TOP1, stronger effect = lower value 0.991 | locus YPL055C, strain LGE1, stronger effect = lower value 0.998 | locus YPL241C, strain CIN2, stronger effect = lower value 0.994 | locus YPR135W, strain CTF4, stronger effect = lower value 0.907
